# Source: PubChem BioAssay
# A selection: hits, their analogues and other compounds. The true share with any hit is near 3.9%.
# GALK inhibitor – qHTS Assay for Inhibitors of Human Galactokinase (GALK). hit rate 0.007% among 270,000. P51570. Potency, µM (series often up to 57.5 µM), for inactives: at the top dose activity change, negative = inhibition, most hits filed as inhibitors. Purified GALK, Kinase-Glo residual ATP luminescence; note: potency is the fitted concentration of half-maximal effect; % is set by controls: 0 for no effect and ±100 for the full control effect
# Target sequence (P51570 whole entry, looked up): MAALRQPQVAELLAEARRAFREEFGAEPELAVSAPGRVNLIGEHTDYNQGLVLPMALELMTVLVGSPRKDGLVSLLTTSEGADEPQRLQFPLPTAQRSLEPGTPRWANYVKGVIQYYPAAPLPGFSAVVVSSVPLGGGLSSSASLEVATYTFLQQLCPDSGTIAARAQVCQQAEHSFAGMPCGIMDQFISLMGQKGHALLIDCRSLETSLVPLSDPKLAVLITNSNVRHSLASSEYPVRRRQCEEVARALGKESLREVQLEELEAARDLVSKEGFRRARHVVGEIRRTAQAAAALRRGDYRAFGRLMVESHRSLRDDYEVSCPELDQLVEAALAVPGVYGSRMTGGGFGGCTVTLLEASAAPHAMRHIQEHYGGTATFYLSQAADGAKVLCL
#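 Compounds were pin-transferred into ATP buffer (35 uM final), then GALK plus galactose (5 nM, 100 uM final) was added. After 1 h at room temperature, Kinase-Glo Plus was added and luminescence read after 10 min.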
# USP2a block – qHTS Assay for Inhibitors of Ubiquitin-specific Protease USP2a Using CHOP2 as the Reporter; hit rate 0.01% among 330,000; USP2 core, Ub-CHOP2 coupled fluorogenic reporter, 485/531; Potency, µM (doses to about 38.3 µM), inactives show at the top dose activity change, negative = inhibition, actives largely listed as inhibitors; AID 463254, 2010; Ubiquitin carboxyl-terminal hydrolase 2 (Homo sapiens), O75604;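 note: potency is the fitted concentration of half-maximal effect; plate controls were DMSO wells for no effect and full inhibition by NEM control for full effect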
#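 USP2 core (10nM final) preincubated 30min RT with compound in 20mM Tris-HCl pH 8.0, 2mM CaCl2, 2mM beta-mercaptoethanol, 0.05% CHAPS; 25nM Ub-CHOP2 plus 25nM reporter substrate added, fluorescence (Ex485/Em531) read after 60min.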
# D1 antagonist – Antagonist of Human D 1 Dopamine Receptor: qHTS; hit rate 3.2% among 360,000; D(1A) dopamine receptor (Homo sapiens), P21728; HEK293 TREx D1 cells, calcium flux, dopamine EC80; hits give low values; activity change, negative = inhibition, % at 10 µM; AID 504652, 2011; in the data active = activity change below about -30%; note: % is set by controls: 0 for no effect and ±100 for the full control effect
#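 Cells carrying a force-coupled, tetracycline-inducible human D1 receptor report calcium flux. Each well gets a 10 s baseline, compound with 180 s monitoring, then an EC80 dopamine stimulus with a second 180 s kinetic read.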
# Eya2 inh – qHTS Assay for Inhibitors of the Phosphatase Activity of Eya2. recombinant Eya2, OMFP fluorescence dephosphorylation (OMFP is methylfluorescein phosphate). Potency, µM (doses to about 76.9 µM), inactives show at the highest dose activity, negative = inhibition, hits mostly inhibitors. hit rate 0.006% among 330,000. AID 488837, 2010; note: potency is the fitted concentration of half-maximal effect; % is set by controls: 0 for no effect and ±100 for the full control effect
#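 Eya2 protein (added as 0.2 uM solution) was preincubated with compound for 10 min at ambient temperature in 50 mM HEPES pH 7.5, 50 mM NaCl, 5 uM MgCl2, 0.05% BSA, 1 mM DTT. OMFP (added at 50 uM) then reacted 10 min; fluorescence read at 485/525 nm.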
# D1 agonist – Allosteric Agonists of the Human D1 Dopamine Receptor: qHTS; D(1A) dopamine receptor (Homo sapiens), P21728; HEK293 T-REx D1 cells, calcium flux, agonist mode; activation, % at 2 µM; hit rate 1% among 360,000; AID 504660, 2011; in the data active = activation above about 30%; note: 0% is about no effect
#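 Inducible HEK293 T-REx D1 cells, force-coupled to calcium signalling, were plated at 4000 cells/well with tetracycline and held overnight at 30 C. After no-wash calcium dye loading, compound-evoked calcium rise over 180 s flagged agonists.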
# D1 PAM – Potentiators of Human D1 Dopamine Receptor: qHTS; D(1A) dopamine receptor (Homo sapiens), P21728; HEK293 TREx D1 cells, calcium flux, dopamine EC20 potentiation; potentiation, % at 10 µM; hit rate 0.036% among 360,000; AID 504651, 2011; in the data active = potentiation above about 30%; note: 0% is about no effect
# Numbers without * were called inactive; ? = inconclusive; · = no result shown. Unless noted, calls come from the whole dose curve; as a rule, active = well fitted inhibition curve with a large enough effect; inconclusive = small, poorly fitted or top-dose-only effect, or effect the other way; inactive = flat fitted curve, though single readings scatter.
SMILES,GALK inhibitor,USP2a block,D1 antagonist,Eya2 inh,D1 agonist,D1 PAM
O=S(=O)(NCCc1nnc2ccc(SCc3ccccc3Cl)nn12)c1ccccc1,·,·,-5,·,-1,12
COc1ccc(CNC(=O)c2ccc3nc(CCc4ccccc4)oc3c2)c(OC)c1,·,·,-42*,·,30,-2
COc1ccc(Br)cc1CNC(=O)CCCn1c(=O)c2cccn2c2cccnc21,·,·,8,·,3,-2
CC(=O)Nc1ccc(S(=O)(=O)NCCSCc2ccc(Cl)cc2Cl)cc1,-2%,2%,-31*,-6%,15,-7
Cc1ccc(N=Nc2c(N)[nH]n3c(=O)cc(-c4ccccc4)nc23)cc1,·,1%,-23,9%,1,-16
Cc1cccc(C)c1N(CC(O)Cn1c2ccccc2c2ccccc21)S(C)(=O)=O (configuration not stated),-6%,1%,-36*,-21%,8,-4
COC(=O)c1ccc(C23CC4(C2)[C@H](CN(C)[C@@H]4c2ccccc2)C3c2ccc(C(F)(F)F)cc2)cc1 (some centres not stated),4%,0%,-52*,?,1,1
CCCN(CCC)CC(O)COc1ccc2c(c1)OCO2 (configuration not stated),-2%,0%,-45*,-12%,2,-6
O=C(Nc1cccc([N+](=O)[O-])c1)c1cc2ccccc2cc1O,·,0%,-42*,18%,24,-7
Cc1cc(C(=O)NC2CCCc3c2cnn3-c2ccc(C(C)(C)C)cc2)nn1C (configuration not stated),-6%,2%,-35*,-16%,4,5
CCOc1ccc(CNC(=O)c2ccc(-c3nc(CSc4ccc(C)cc4)c(C)o3)cc2)cc1,·,·,-9,·,1,1
COc1ccccc1NC(=O)C1=C(C)Nc2nc(SCc3ccccc3C)nn2C1CC(C)C (configuration not stated),·,·,3,·,4,-1
O=C(Nc1ccc(N2CCOCC2)c(F)c1)c1cccs1,-3%,1%,-38*,3%,0,-7
Cc1ccc2c(c1)[nH]c1c(=O)n(CCC3=CCCCC3)cnc12,1%,1%,-32*,-5%,1,-6
COc1cc(CN(C(=O)COc2ccc(C)c(C)c2)c2ccccn2)cc(OC)c1OC,·,·,1,·,3,1
COc1cccc2c1C(=O)c1c(O)c3c(c(O)c1C2=O)C[C@@](O)(C(=O)CO)C[C@@H]3O[C@H]1C[C@H](N)[C@H](O)[C@H](C)O1,·,?,-7,30%,34*,-4
CCCC1(c2ccccc2)NC(=O)N(CC(=O)Nc2cc(OC)cc(OC)c2)C1=O (configuration not stated),-1%,2%,7,-7%,35*,·
Cc1ccc(Cl)cc1-n1ncc2c(N3CCC(C)CC3)ncnc21,·,·,10,·,0,0
CCOc1ccc(NC(=O)C(C)Sc2nc3ncccc3o2)cc1 (configuration not stated),·,·,16,·,1,-2
COc1ccc(C2Nc3ccccc3C(=O)N2Cc2ccccc2)cc1COc1ccc(Cl)cc1Cl (configuration not stated),·,2%,-3,-4%,6,-1
O=C(NC(NC(=S)N1CCOCC1)C(Cl)(Cl)Cl)c1ccc(Cl)cc1 (configuration not stated),-1%,0%,-20,8%,18,-10
Cc1ccc(C(=O)N(C)c2nnc(-c3ccncc3)s2)cc1,4%,4%,-30*,14%,10,-5
CNC(=O)C1CCC(Cn2c(=O)c3sccc3n(CC(=O)NCc3ccc(C)cc3)c2=O)CC1 (configuration not stated),·,·,9,·,2,0
Cc1ccc(C)n1NC(=O)c1ccccc1Cl,-2%,3%,-10,-29%,3,-3
O=C(c1ccccc1)N1CCN(CC#Cc2ccccc2)CC1,0%,1%,0,2%,-1,-3
SMILES,GALK inhibitor,USP2a block,D1 antagonist,Eya2 inh,D1 agonist,D1 PAM
C=CCN1C(=O)CN=C1Nc1cccc(C)c1,5%,2%,-7,-3%,2,-2
O=C(NCc1ccccn1)c1cc(-c2ccccc2Cl)nc2ccccc12,0%,-2%,-32*,-4%,1,0
CCCc1ccc(C#N)c(SC2CC(=O)N(c3ccc(OC)cc3)C2=O)n1 (configuration not stated),1%,-1%,-45*,-1%,13,-2
O=S(=O)(NNC(=S)NCC1CCCO1)c1cc(Cl)ccc1Cl (configuration not stated),0%,1%,-39*,-8%,5,-2
Cc1ccc(S(=O)(=O)Cc2ccc(C(=O)NCCc3ccc(Cl)cc3)o2)cc1,·,·,-23,·,2,4
CC(Sc1oc(-c2cccs2)nc1S(=O)(=O)c1ccccc1)c1ccccc1 (configuration not stated),·,·,9,·,4,1
O=C(N/N=C/c1ccco1)c1cc(-c2ccc(Cl)s2)[nH]n1,1%,-2%,-43*,7%,28,-1
CC(c1ccccc1)C(CC(=O)O)C(=O)NC1CCCCC1 (configuration not stated),1%,0%,-31*,14%,1,-4
O=C(c1ccc(F)cc1)C1CCN(CCn2c(=S)[nH]c3ccccc3c2=O)CC1,-2%,-3%,-79*,-1%,0,-2
CCOc1ccccc1NC(=O)c1c(NC(=O)Cc2ccc(OC)cc2)sc2c1CCC2,·,·,6,·,1,5
Cc1cc(Cl)ccc1OCC(=O)NCCOC(=O)Nc1sc(=S)n(C)c1C,1%,0%,-11,-3%,0,-12
O=C(NCc1ccccc1Cl)C1CCCN(C(=O)c2cnn(-c3ccccc3)c2-n2cccc2)C1 (configuration not stated),·,·,0,·,2,-3
CC(=O)Nc1ccc(NC(=O)C2CC(=O)N(c3ccccc3Cl)C2)cc1 (configuration not stated),0%,3%,-31*,-4%,14,2
Cc1ccc2[nH]c(=O)c3cc(C(=O)NC(C)C)sc3c2c1,-2%,1%,4,?,7,-2
CC(C)Nc1nc(Oc2cccc(Cl)c2Cl)cc(C(F)(F)F)n1,-1%,1%,-32*,-17%,14,-8
Cc1ccc(Cc2c(C)nc3nc(SCC(=O)NC(C)c4ccccc4)nn3c2C)cc1 (configuration not stated),·,·,-11,·,16,0
CC(C)CCOc1ccc(NC(=O)C2OC3OC(C)(C)OC3C3OC(C)(C)OC23)cc1 (configuration not stated),·,3%,-43*,-11%,-1,4
O=C(COc1ccc(Cl)cc1Cl)Nc1nnc(C2=COCCO2)o1,-1%,-1%,-69*,-4%,2,-7
c1cncc(CSc2ccc(-c3ccc4c(c3)OCO4)nn2)c1,0%,-8%,-39*,-12%,6,-3
